Assays:
[1] = target: Protein kinase C gamma type (Homo sapiens) (UniProt P05129); conditions: at 1 µM;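 note: each value is an averaged percent inhibition of the enzyme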
[2] = target: T1, Protein kinase C iota type (Homo sapiens) (UniProt P41743); conditions: at 0.1 µM
T1 sequence (whole entry): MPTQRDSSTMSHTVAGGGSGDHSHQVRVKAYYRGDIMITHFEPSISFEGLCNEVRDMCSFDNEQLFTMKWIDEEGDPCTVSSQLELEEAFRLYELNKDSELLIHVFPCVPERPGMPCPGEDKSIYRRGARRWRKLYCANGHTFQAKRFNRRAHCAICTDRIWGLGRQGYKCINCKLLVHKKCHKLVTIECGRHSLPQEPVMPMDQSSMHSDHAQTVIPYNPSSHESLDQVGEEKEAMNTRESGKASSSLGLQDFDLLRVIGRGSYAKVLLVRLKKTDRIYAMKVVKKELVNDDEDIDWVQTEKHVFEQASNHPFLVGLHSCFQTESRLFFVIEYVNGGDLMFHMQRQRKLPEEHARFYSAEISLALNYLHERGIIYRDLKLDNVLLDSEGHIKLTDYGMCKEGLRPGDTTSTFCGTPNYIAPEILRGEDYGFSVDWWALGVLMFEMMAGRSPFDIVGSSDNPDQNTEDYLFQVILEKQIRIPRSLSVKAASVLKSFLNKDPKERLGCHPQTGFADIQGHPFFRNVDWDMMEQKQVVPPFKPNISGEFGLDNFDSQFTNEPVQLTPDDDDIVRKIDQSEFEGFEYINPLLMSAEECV

[3] = target: T1, Protein kinase C iota type (Homo sapiens); conditions: at 1 µM
[4] = target: Protein kinase C theta type (Homo sapiens) (UniProt Q04759); conditions: at 0.1 µM
[5] = target: Protein kinase C theta type (Homo sapiens) (UniProt Q04759); conditions: at 1 µM
[6] = target: Protein kinase C beta type (Homo sapiens) (UniProt P05771); conditions: at 0.1 µM
[7] = target: Protein kinase C beta type (Homo sapiens) (UniProt P05771); conditions: at 1 µM
[8] = target: T2, Serine/threonine-protein kinase D1 (Homo sapiens) (UniProt Q15139); conditions: at 0.1 µM
T2 sequence (whole entry): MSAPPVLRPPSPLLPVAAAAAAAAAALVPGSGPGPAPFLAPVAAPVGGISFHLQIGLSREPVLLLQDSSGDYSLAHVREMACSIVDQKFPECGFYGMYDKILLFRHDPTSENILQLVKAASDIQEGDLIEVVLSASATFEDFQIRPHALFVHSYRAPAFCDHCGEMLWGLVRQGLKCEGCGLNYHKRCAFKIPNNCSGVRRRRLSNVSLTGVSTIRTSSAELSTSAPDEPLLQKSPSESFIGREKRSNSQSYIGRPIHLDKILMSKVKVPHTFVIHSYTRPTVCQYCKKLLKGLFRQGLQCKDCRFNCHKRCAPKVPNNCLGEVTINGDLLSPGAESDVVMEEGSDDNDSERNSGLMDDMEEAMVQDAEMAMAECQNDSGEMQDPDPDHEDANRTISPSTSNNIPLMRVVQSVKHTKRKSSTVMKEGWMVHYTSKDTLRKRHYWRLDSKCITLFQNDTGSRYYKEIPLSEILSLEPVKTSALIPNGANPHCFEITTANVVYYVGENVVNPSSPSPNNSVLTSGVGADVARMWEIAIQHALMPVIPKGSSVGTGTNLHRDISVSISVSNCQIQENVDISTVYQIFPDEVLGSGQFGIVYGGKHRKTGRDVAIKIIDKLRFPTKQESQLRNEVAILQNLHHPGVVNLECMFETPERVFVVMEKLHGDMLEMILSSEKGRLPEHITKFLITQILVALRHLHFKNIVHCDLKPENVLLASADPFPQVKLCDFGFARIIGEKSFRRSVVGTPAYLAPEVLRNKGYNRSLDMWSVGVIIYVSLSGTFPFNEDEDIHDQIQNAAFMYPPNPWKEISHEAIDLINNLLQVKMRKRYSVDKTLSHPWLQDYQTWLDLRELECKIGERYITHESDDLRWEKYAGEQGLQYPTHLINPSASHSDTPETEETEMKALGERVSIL

[9] = target: T2, Serine/threonine-protein kinase D1 (Homo sapiens); conditions: at 1 µM
[10] = target: T3, Serine/threonine-protein kinase D2 (Homo sapiens) (UniProt Q9BZL6); conditions: at 0.1 µM
T3 sequence (whole entry): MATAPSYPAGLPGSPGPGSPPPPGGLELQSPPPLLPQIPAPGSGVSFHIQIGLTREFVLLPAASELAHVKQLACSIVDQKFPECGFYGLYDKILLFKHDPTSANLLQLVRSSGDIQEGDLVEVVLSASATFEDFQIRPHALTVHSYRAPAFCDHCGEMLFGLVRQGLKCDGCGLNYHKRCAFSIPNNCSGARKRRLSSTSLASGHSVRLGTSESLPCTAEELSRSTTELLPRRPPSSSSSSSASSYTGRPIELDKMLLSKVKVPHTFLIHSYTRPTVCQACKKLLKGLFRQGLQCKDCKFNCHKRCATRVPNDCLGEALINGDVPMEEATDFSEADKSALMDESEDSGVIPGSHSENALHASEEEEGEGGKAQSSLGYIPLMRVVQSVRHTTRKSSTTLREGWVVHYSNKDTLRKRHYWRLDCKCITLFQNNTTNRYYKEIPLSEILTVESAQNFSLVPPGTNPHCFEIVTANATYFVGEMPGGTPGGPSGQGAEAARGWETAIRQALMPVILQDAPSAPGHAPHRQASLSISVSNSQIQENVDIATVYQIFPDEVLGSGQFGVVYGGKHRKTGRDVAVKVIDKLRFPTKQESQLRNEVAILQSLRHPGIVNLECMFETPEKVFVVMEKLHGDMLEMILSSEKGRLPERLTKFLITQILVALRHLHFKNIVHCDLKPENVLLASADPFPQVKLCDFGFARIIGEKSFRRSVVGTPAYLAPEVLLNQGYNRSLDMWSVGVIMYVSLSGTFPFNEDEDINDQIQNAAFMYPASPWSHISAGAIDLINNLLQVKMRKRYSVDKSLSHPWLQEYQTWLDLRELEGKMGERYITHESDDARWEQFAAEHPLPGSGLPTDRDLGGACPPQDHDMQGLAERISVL

[11] = target: T3, Serine/threonine-protein kinase D2 (Homo sapiens); conditions: at 1 µM
[12] = target: T4, Serine/threonine-protein kinase D3 (Homo sapiens) (UniProt O94806); conditions: at 0.1 µM
T4 sequence (whole entry): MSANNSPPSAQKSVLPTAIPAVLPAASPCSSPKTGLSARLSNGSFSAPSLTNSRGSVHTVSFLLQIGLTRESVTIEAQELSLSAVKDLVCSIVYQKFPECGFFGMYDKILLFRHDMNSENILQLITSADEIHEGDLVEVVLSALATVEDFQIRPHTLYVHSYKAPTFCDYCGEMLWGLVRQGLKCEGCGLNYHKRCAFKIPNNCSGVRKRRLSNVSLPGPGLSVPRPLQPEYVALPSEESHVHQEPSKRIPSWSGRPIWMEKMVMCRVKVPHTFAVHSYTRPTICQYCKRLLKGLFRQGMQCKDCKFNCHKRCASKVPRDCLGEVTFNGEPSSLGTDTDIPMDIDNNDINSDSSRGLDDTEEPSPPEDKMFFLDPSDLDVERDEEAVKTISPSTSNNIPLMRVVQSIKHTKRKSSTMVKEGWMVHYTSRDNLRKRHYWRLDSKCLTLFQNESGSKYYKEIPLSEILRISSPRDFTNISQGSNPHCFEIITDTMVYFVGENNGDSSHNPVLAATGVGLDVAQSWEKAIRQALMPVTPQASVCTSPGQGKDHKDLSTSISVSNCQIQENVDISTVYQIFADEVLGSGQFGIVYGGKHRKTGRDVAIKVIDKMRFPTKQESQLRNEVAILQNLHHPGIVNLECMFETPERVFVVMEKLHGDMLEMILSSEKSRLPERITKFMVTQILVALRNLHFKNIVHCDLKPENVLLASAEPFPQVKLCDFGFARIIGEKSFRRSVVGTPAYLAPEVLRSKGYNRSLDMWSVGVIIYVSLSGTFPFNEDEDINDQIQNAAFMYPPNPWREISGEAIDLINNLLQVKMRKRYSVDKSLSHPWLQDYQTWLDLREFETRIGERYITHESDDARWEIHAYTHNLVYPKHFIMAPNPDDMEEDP

[13] = target: T4, Serine/threonine-protein kinase D3 (Homo sapiens); conditions: at 1 µM
[14] = target: T5, cGMP-dependent protein kinase 1 (Homo sapiens) (UniProt Q13976); conditions: at 0.1 µM
T5 sequence (whole entry): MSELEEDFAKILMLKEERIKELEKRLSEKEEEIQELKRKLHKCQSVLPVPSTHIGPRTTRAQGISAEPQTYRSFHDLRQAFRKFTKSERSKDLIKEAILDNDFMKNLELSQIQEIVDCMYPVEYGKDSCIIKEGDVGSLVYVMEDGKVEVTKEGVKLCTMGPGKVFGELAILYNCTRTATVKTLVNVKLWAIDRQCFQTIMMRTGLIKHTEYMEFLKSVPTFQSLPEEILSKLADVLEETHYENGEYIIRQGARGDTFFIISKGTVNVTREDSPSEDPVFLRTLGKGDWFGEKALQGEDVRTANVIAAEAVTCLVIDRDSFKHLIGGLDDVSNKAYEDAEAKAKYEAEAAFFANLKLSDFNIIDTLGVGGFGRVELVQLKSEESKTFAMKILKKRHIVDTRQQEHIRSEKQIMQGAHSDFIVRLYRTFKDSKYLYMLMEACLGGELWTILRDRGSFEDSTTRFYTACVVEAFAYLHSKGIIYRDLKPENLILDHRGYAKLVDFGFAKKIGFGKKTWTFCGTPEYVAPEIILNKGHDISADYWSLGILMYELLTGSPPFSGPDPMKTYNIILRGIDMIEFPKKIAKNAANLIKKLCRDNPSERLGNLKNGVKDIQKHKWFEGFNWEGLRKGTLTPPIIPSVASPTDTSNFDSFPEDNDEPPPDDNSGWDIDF

[15] = target: T5, cGMP-dependent protein kinase 1 (Homo sapiens); conditions: at 1 µM
[16] = target: T6, cGMP-dependent protein kinase 2 (Homo sapiens) (UniProt Q13237); conditions: at 0.1 µM
T6 sequence (whole entry): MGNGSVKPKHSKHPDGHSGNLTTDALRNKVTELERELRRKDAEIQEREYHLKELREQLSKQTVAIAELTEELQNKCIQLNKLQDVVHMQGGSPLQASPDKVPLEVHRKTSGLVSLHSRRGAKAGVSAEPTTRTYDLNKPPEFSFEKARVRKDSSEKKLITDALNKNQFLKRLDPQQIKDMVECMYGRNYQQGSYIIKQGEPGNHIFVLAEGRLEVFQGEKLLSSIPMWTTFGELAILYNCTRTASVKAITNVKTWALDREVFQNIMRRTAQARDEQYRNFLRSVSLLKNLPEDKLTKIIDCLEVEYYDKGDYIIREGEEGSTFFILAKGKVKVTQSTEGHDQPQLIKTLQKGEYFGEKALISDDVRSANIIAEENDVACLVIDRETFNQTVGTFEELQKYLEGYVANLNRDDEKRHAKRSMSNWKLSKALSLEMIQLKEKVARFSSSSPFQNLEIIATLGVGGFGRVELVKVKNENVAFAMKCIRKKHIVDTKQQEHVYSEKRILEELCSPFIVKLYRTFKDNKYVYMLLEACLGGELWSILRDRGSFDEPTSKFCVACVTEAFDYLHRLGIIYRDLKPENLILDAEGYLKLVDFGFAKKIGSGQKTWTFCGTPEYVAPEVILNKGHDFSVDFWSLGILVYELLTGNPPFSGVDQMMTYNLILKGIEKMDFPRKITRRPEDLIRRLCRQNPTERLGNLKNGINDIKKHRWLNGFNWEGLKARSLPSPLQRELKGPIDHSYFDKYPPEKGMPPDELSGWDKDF

[17] = target: T6, cGMP-dependent protein kinase 2 (Homo sapiens); conditions: at 1 µM
[18] = target: T7, cAMP-dependent protein kinase catalytic subunit PRKX (Homo sapiens) (UniProt P51817); conditions: at 0.1 µM
T7 sequence (whole entry): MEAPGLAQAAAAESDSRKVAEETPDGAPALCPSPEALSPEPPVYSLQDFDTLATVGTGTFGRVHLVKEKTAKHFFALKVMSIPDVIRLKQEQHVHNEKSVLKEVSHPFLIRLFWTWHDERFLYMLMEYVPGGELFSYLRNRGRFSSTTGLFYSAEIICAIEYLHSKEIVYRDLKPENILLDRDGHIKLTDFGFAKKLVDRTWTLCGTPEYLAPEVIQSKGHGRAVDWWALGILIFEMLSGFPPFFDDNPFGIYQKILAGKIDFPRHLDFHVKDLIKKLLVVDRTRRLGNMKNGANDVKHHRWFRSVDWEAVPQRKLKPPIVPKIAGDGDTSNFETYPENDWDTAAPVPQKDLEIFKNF

[19] = target: T7, cAMP-dependent protein kinase catalytic subunit PRKX (Homo sapiens); conditions: at 1 µM
[20] = target: Rho-associated protein kinase 1 (Homo sapiens) (UniProt Q13464); conditions: at 0.1 µM;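 note: values are mean percent inhibition of ROCK1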
Rho-associated protein kinase 1 (Homo sapiens), sequence (Q13464 2-1354 limits assumed): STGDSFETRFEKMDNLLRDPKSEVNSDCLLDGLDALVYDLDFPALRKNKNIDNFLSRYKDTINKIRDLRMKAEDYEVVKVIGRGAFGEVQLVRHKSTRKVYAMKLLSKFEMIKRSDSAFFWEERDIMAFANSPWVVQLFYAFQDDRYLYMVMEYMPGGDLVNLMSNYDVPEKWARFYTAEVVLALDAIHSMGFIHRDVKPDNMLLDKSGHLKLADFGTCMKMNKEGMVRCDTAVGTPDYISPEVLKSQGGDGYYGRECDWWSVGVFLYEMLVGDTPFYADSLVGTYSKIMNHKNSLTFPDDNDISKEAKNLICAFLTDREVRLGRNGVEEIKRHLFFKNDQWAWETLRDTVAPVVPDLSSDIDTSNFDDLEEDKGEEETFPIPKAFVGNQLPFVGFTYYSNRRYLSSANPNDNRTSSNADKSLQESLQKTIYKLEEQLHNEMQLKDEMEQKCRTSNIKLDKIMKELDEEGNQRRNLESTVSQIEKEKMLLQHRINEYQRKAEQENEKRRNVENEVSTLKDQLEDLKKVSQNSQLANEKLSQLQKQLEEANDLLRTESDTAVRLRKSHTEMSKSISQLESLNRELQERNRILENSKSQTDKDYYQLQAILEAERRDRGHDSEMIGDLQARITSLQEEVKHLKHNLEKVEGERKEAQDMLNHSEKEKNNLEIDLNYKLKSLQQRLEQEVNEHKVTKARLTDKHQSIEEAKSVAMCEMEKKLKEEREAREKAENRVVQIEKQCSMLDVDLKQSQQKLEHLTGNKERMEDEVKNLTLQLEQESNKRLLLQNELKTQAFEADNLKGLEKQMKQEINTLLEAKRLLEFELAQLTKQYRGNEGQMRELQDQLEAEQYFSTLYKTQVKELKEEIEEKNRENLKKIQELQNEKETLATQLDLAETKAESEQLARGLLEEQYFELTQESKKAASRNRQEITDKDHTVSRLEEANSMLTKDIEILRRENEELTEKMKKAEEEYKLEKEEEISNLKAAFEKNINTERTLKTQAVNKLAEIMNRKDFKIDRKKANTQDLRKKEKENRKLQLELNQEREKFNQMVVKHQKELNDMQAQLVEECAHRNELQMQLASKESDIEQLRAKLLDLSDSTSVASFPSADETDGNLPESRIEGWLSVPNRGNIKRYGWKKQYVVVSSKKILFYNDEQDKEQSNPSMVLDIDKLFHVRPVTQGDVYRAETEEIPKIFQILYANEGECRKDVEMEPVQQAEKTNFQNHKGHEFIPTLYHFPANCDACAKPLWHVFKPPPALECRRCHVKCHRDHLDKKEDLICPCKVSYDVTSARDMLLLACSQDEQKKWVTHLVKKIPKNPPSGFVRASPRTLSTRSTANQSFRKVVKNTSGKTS

Protein kinase C beta type (Homo sapiens), sequence (P05771 2-671 limits assumed): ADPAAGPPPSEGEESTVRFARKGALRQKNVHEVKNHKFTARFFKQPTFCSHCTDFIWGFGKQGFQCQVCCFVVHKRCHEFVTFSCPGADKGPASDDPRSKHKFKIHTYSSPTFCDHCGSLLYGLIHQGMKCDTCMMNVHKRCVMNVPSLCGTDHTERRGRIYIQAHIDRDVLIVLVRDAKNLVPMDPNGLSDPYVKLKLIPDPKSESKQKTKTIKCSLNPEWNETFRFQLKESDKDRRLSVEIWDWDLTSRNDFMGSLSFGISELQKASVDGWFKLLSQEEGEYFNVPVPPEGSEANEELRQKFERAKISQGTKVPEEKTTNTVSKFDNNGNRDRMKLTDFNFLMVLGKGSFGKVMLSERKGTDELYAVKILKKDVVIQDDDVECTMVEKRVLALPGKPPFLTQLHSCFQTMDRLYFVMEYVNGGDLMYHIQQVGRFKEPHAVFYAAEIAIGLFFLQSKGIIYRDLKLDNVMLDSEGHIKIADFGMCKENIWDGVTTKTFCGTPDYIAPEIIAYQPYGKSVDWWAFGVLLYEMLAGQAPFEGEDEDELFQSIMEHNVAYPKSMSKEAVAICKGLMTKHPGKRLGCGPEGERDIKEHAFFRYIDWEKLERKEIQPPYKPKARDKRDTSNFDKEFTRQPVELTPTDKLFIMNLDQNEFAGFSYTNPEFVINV
Protein kinase C theta type (Homo sapiens), sequence (Q04759 whole entry, looked up): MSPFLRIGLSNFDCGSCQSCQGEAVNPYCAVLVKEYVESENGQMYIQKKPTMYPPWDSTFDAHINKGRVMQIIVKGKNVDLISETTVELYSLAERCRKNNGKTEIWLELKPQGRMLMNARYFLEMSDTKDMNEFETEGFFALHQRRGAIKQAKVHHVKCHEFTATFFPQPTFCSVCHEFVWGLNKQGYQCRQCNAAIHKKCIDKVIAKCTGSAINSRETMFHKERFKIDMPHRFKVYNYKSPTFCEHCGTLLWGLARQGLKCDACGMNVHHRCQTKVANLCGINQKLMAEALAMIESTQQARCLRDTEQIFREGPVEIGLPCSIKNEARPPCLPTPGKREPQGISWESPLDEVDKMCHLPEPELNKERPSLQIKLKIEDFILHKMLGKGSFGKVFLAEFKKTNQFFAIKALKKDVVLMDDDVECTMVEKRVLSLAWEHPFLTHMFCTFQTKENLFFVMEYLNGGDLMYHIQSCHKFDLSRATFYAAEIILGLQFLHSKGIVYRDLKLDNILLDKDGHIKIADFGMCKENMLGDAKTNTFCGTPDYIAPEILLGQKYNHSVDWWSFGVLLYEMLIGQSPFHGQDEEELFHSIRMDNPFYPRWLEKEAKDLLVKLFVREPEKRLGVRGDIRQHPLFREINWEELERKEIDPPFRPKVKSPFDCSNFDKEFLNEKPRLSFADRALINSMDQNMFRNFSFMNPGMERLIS

Row | Compound | inhibition [1] | inhibition [2] | inhibition [3] | inhibition [4] | inhibition [5] | inhibition [6] | inhibition [7] | inhibition [8] | inhibition [9] | inhibition [10] | inhibition [11] | inhibition [12] | inhibition [13] | inhibition [14] | inhibition [15] | inhibition [16] | inhibition [17] | inhibition [18] | inhibition [19] | inhibition [20]
1 | CN1CCN(CCCNc2nc3ccc(Oc4ccc(NC(=O)Nc5cc(C(F)(F)F)ccc5F)cc4)cc3[nH]2)CC1 | 2.83% | 1.14% | 1.05% | -0.2% | -0.32% | 2.09% | 2.68% | -0.88% | -1.77% | -2.52% | -0.73% | -2.59% | -1.97% | 3.15% | 3.23% | 3.62% | 2.7% | 2.54% | 1.08% | 1.94%
2 | COc1cc2ncn(-c3cc(OCc4cccs4)c(C(N)=O)s3)c2cc1OC | 6.19% | 2.66% | 0.01% | 1.98% | 6.01% | 2.61% | 4.99% | -0.16% | -1.53% | -1.61% | -0.96% | -1.14% | -2.04% | 3.61% | 7.44% | 3.73% | 6.83% | 3.18% | -3.65% | 2.39%

From ChEMBL document CHEMBL1961873, “Compounds: GSK PKIS; Assays: Nanosyn kinase panel” (2012)
